Holding throughout (assay): DAPPL (digital affinity profiling via proximity ligation, sequencing); 10 mM Tris-HCl pH 7.5, 50 mM NaCl, 1 mM DTT, 4% glycerol, room temperature, 30 min; GST-TFs on glutathione beads, 16-mer random dsDNA library, 0.1% formaldehyde crosslink after washing; high values mean tight binding
One test deals with T1, FLI1 (Homo sapiens, UniProt Q01543 1-452).
T1 sequence: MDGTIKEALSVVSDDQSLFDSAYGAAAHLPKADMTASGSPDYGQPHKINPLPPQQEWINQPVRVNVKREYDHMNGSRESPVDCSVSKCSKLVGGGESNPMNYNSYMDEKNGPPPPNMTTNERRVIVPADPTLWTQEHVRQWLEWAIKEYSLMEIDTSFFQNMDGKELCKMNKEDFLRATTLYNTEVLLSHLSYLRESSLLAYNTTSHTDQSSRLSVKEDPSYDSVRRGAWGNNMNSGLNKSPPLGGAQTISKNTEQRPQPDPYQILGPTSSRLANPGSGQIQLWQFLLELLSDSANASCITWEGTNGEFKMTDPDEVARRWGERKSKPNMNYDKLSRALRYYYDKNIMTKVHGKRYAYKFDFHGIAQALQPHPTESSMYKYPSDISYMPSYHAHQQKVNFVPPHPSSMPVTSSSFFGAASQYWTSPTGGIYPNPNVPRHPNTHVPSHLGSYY
The following applies: protein: recombinant; tags: N-terminal GST; dsDNA, one strand shown. Put shortly: (§1)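 In yeast, human transcription factors were expressed with a GST fusion, then pulled down on glutathione beads and given DNA barcodes. Pooled with a tag-only sample, they were exposed to 200 nmole of a 16-mer random double-stranded DNA library (Tris/NaCl/DTT/glycerol buffer, room temperature, 30 min), washed, crosslinked with 0.1% formaldehyde, proximity-ligated using BsaI/T4 ligase for 1 h at 37 °C, PCR-amplified and read on an Illumina NextSeq500. Each hexamer's frequency of reads for a factor, divided by the matching frequency for the tag-only sample, gives the binding signal.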

The target in another test is T2, ELK1 (Homo sapiens, UniProt P19419 1-428).
T2 sequence: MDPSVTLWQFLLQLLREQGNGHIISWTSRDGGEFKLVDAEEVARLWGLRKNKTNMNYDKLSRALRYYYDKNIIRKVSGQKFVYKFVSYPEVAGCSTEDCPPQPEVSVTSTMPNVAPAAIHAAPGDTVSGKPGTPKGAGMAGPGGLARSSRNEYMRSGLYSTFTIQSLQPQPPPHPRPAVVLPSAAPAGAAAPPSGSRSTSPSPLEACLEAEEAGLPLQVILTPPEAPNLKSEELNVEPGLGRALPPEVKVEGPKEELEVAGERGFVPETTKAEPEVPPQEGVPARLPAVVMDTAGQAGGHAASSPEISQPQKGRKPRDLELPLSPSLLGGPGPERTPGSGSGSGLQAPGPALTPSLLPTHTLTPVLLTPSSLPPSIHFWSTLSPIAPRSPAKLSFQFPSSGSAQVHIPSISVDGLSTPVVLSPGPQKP
The following applies: protein: recombinant; tags: N-terminal GST; dsDNA, one strand shown. An outline of the steps:
as §1

For another test, the target named is T3, GABPA (Homo sapiens, UniProt Q06546 1-454).
T3 sequence: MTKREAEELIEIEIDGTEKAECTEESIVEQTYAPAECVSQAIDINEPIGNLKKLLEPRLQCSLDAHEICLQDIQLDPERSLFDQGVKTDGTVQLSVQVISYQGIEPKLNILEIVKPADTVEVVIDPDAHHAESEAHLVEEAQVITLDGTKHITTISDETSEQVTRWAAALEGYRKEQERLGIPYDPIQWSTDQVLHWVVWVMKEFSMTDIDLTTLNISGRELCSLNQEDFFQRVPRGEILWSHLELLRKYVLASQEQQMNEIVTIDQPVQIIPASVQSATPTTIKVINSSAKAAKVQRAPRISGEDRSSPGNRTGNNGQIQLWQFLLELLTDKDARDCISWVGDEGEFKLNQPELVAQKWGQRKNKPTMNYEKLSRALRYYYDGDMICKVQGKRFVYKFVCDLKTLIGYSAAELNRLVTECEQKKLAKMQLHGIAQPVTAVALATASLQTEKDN
To be noted: protein: recombinant; tags: N-terminal GST; dsDNA, one strand shown. An outline of the steps:
as §1

A further test concerns the target T4, ERG (Homo sapiens, UniProt P11308 1-479).
T4 sequence: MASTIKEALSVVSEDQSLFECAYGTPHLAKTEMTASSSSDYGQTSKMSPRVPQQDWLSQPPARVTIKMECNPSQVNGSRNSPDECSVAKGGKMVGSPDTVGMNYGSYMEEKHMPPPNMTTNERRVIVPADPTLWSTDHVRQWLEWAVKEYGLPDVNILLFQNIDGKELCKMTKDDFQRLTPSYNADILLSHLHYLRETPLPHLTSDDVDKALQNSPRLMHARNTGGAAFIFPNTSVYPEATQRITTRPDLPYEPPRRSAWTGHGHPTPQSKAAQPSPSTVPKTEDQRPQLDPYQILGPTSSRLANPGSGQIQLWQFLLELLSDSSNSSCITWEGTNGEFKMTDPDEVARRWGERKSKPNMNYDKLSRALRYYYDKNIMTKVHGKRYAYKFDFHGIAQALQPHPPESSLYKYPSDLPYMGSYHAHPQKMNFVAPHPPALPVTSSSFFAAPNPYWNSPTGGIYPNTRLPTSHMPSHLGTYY
To be noted: protein: recombinant; tags: N-terminal GST; dsDNA, one strand shown. An outline of the steps: as §1

In the next test the target is ELF1 (Homo sapiens, UniProt P32519 1-619). The following applies: protein: recombinant; tags: N-terminal GST; dsDNA, one strand shown. Put shortly:
as §1

The next test addresses T5, EHF (Homo sapiens, UniProt Q9NZC4 1-300).
T5 sequence: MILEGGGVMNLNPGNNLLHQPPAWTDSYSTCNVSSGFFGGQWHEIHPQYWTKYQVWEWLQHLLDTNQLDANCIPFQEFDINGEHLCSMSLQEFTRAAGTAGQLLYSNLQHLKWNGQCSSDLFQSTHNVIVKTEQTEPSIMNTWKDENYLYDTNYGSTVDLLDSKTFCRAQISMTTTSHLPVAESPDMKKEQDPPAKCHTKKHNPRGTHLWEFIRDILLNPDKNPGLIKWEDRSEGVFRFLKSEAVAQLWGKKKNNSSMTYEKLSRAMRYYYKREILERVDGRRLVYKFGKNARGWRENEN
To be noted: protein: recombinant; tags: N-terminal GST; dsDNA, one strand shown. Put shortly: as §1

A further test addresses SPI1 (Homo sapiens, UniProt P17947 1-270). The following applies: protein: recombinant; tags: N-terminal GST; dsDNA, one strand shown. An outline of the steps: as §1
The target in the next test is SPIB (Homo sapiens, UniProt Q01892 1-262). To be noted: protein: recombinant; tags: N-terminal GST; dsDNA, one strand shown. An outline of the steps: as §1
Sequence of SPIB (Q01892 whole entry): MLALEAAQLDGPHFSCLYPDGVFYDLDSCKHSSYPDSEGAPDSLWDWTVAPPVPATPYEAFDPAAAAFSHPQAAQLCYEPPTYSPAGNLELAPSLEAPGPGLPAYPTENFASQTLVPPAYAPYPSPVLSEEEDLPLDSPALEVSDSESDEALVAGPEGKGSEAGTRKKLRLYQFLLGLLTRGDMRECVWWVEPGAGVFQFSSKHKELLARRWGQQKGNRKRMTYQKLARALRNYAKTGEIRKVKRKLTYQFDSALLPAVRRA
The next test concerns the target T6, ELK3 (Homo sapiens, UniProt P41970 1-407).
T6 sequence: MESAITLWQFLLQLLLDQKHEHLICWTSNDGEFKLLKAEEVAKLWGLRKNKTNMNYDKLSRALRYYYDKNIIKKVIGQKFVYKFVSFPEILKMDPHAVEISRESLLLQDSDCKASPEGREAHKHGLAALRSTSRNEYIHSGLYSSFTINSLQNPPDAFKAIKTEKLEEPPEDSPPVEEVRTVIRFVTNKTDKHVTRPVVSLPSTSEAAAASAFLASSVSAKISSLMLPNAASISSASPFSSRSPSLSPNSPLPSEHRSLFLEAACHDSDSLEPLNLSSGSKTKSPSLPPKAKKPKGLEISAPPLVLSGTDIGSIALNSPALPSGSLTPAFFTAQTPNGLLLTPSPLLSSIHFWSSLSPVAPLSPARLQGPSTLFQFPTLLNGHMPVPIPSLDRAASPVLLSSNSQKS
To be noted: protein: recombinant; tags: N-terminal GST; dsDNA, one strand shown. An outline of the steps:
as §1

In the next test the target is T7, FEV (Homo sapiens, UniProt Q99581 1-238).
T7 sequence: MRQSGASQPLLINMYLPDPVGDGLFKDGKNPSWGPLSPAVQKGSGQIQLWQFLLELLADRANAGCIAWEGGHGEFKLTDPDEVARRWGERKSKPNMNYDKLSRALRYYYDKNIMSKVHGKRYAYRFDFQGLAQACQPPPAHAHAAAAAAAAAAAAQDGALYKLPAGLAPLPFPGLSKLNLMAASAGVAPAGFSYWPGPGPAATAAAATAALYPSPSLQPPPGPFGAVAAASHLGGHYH
To be noted: protein: recombinant; tags: N-terminal GST; dsDNA, one strand shown. An outline of the steps: as §1

The target of the next test is ETV5 (Homo sapiens, UniProt P41161 1-510). To be noted: protein: recombinant; tags: N-terminal GST; dsDNA, one strand shown. Put shortly: as §1
Sequence of ETV5 (P41161 whole entry): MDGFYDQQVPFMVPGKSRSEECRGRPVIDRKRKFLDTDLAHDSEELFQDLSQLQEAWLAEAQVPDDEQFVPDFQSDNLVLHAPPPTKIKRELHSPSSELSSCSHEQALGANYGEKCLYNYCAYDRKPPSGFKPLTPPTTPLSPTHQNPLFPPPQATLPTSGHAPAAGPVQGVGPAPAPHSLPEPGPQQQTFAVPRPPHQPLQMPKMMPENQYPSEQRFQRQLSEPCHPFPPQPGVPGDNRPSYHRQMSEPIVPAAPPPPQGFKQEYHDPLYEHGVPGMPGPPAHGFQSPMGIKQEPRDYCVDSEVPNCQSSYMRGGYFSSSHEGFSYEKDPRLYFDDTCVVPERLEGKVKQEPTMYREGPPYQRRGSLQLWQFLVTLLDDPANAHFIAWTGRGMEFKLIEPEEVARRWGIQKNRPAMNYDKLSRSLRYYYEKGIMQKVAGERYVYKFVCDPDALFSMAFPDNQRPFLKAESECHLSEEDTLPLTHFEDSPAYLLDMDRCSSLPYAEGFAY
Another test has as its target HSF1 (Homo sapiens, UniProt Q00613 1-529). The following applies: protein: recombinant; tags: N-terminal GST; chain copies: 3; dsDNA, one strand shown. An outline of the steps:
as §1

For a further test, the target named is T8, SPIC (Homo sapiens, UniProt Q8N5J4 1-248).
T8 sequence: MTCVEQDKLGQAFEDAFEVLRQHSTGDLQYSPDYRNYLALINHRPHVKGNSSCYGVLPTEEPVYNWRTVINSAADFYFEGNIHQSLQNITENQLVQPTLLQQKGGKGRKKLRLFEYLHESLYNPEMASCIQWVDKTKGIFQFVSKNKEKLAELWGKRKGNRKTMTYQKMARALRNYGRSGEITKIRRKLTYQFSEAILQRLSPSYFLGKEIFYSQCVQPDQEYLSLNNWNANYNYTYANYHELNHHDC
The following applies: protein: recombinant; tags: N-terminal GST; dsDNA, one strand shown. Put shortly:
as §1

The target of the next test is ELF4 (Homo sapiens, UniProt Q99607 1-663). The following applies: protein: recombinant; tags: N-terminal GST; dsDNA, one strand shown. An outline of the steps: as §1
Sequence of ELF4 (Q99607 whole entry): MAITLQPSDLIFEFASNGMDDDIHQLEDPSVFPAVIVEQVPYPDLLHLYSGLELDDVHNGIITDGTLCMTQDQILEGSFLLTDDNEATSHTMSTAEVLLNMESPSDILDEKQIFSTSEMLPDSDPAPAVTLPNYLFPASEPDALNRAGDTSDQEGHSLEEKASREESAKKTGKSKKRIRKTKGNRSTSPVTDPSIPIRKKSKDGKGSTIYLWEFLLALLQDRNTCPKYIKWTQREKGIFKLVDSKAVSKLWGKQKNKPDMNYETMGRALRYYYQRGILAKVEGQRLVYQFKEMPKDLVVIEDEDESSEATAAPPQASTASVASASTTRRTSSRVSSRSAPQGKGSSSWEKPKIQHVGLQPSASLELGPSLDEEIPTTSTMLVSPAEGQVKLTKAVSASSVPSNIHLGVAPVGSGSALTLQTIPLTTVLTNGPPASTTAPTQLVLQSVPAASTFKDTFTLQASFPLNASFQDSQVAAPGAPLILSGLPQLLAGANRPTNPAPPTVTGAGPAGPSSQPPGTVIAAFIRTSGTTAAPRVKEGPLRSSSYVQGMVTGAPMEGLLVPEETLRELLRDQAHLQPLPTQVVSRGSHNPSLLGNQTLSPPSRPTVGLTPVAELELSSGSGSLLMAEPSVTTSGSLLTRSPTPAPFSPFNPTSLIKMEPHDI
A further test deals with T9, ELK4 (Homo sapiens, UniProt P28324-2 1-405).
T9 sequence: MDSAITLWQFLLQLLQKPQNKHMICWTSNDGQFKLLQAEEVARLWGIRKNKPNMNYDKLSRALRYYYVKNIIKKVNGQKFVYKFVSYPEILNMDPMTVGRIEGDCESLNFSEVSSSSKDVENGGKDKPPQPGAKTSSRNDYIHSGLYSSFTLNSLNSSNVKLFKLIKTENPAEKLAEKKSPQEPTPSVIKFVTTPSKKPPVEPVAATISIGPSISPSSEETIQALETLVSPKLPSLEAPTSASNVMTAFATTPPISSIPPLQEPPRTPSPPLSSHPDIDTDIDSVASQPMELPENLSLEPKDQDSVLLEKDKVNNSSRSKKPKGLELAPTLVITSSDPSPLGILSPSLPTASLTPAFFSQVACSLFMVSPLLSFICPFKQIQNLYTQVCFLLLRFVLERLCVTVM
The following applies: protein: recombinant; tags: N-terminal GST; dsDNA, one strand shown. Put shortly:
as §1

Another test concerns the target T10, ETV2 (Homo sapiens, UniProt O00321 1-342).
T10 sequence: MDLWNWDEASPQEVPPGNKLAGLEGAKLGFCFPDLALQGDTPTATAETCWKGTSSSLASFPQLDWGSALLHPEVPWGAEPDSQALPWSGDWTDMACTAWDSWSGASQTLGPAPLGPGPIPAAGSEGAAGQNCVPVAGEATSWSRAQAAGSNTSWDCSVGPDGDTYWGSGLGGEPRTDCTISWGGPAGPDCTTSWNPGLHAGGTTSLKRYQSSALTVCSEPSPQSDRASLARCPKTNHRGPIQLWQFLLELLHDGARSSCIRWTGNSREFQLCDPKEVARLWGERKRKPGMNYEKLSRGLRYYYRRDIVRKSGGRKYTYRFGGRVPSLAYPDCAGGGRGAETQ
To be noted: protein: recombinant; tags: N-terminal GST; dsDNA, one strand shown. Put shortly: as §1

The next test concerns the target T11, ELF3 (Homo sapiens, UniProt P78545 1-371).
T11 sequence: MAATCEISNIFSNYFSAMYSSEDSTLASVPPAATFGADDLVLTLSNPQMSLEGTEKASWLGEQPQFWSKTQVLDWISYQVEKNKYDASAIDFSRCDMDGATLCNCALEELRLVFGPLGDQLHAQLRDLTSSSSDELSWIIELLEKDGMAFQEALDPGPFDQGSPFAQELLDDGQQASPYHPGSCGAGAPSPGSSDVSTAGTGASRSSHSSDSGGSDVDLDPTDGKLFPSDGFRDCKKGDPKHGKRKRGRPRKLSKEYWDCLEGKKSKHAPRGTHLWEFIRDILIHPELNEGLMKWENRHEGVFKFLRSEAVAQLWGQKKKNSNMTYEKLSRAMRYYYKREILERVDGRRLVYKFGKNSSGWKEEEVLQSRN
The following applies: protein: recombinant; tags: N-terminal GST; dsDNA, one strand shown. Put shortly:
as §1

Another test addresses CRX (Homo sapiens, UniProt O43186 1-299). The following applies: protein: recombinant; tags: N-terminal GST; dsDNA, one strand shown. An outline of the steps:
as §1

For a further test, the target named is ETV1 (Homo sapiens, UniProt P50549 1-477). The following applies: protein: recombinant; tags: N-terminal GST; dsDNA, one strand shown. Put shortly:
as §1

Sequence of ELF1 (P32519 whole entry): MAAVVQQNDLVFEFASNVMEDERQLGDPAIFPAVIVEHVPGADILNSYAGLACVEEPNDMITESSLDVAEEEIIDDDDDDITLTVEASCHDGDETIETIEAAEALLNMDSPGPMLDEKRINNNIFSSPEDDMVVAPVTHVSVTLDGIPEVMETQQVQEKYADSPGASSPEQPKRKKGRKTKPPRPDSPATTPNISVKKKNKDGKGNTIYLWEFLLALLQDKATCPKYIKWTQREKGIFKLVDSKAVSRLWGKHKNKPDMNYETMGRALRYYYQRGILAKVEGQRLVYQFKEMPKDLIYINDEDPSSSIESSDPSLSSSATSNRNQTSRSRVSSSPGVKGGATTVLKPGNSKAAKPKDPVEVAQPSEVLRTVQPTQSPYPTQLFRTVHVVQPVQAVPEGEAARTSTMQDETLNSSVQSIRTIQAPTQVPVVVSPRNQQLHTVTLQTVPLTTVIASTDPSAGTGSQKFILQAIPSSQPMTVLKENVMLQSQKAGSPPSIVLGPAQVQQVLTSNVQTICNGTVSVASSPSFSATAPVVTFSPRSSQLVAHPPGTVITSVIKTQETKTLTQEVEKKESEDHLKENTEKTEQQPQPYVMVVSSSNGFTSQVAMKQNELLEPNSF
Sequence of ETV1 (P50549 whole entry): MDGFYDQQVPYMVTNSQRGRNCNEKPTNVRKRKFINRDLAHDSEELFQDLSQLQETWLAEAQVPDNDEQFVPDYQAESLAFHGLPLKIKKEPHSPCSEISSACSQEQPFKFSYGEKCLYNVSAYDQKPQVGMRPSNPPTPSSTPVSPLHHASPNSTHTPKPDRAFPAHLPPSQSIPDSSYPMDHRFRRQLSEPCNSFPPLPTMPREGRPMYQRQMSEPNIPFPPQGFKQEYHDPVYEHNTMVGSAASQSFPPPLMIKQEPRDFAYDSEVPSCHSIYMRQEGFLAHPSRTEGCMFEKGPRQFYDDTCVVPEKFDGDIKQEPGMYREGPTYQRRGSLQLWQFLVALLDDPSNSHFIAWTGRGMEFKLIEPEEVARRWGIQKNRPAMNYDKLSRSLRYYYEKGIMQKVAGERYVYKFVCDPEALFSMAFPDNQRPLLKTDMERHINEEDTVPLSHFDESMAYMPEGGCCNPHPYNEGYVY
Sequence of HSF1 (Q00613 whole entry): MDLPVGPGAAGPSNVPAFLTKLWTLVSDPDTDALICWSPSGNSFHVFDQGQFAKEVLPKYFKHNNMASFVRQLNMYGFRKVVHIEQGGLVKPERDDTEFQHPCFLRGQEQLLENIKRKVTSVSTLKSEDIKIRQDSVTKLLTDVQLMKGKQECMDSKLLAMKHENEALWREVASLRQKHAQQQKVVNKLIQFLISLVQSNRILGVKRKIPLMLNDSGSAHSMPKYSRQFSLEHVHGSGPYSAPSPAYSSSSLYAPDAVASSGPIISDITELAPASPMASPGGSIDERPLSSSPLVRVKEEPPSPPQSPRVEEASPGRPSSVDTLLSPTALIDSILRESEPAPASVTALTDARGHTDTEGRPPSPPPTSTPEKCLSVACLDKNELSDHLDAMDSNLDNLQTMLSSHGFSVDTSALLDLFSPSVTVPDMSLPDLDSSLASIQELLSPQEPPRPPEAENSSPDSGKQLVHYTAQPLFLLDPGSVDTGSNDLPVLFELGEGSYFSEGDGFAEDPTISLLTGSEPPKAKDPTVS
Sequence of CRX (O43186 whole entry): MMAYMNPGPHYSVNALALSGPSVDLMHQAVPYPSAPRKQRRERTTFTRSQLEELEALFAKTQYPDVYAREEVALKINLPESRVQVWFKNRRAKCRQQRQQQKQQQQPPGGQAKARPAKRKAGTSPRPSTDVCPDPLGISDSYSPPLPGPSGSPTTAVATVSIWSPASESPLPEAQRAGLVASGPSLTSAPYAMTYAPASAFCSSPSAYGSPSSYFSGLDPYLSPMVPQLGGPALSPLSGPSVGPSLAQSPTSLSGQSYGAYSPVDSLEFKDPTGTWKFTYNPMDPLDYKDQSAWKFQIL

For CTCCAG, the binding signal with FLI1 was 1.08 fold enrichment (6-mer frequency, TF over GST control); with ELK1, 1.12 fold enrichment (6-mer frequency, TF over GST control); in the test with GABPA it was 1.26 fold enrichment (6-mer frequency, TF over GST control); with ERG, 1.16 fold enrichment (6-mer frequency, TF over GST control); with ELF1, 1.19 fold enrichment (6-mer frequency, TF over GST control); in the test with EHF it was 1.17 fold enrichment (6-mer frequency, TF over GST control). Besides, the binding signal is 1.21 fold enrichment (6-mer frequency, TF over GST control) with SPI1; 1.23 fold enrichment (6-mer frequency, TF over GST control) with SPIB; 1.29 fold enrichment (6-mer frequency, TF over GST control) with ELK3; 1.13 fold enrichment (6-mer frequency, TF over GST control) in the test with FEV; 1.17 fold enrichment (6-mer frequency, TF over GST control) with ETV5; 1.65 fold enrichment (6-mer frequency, TF over GST control) in the test with HSF1. Further, the binding signal is 1.16 fold enrichment (6-mer frequency, TF over GST control) with SPIC; 1.21 fold enrichment (6-mer frequency, TF over GST control) with ELF4; 1.18 fold enrichment (6-mer frequency, TF over GST control) with ELK4; 1.33 fold enrichment (6-mer frequency, TF over GST control) with ETV2; 1.02 fold enrichment (6-mer frequency, TF over GST control) with ELF3; 1.1 fold enrichment (6-mer frequency, TF over GST control) in the test with CRX. In addition, the binding signal with ETV1 was 1.16 fold enrichment (6-mer frequency, TF over GST control).

The values above are taken from article PMC7862700, “An all-to-all approach to the identification of sequence-specific readers for epigenetic DNA modifications on cytosine”.
